Measurements: PubChem BioAssay AID1159580 (chemical genetic matrix, 2015)
About 2,000 (36%) of roughly 5,500 compounds were called active. Another 18% or so got no clear call; they are omitted. No stated cut-off is given here; in the data, active means normalized growth mostly below about 0.91 (no sharp cut-off); inconclusive means no clear call, values can overlap the other calls; inactive means mostly above about 0.92. Some of the results follow.

Assay: chemical genetic growth profiling, strain panel (AID 1159580);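 further: tested at 20 µM; growth read once vehicle control cultures reached saturation at 30 °C; 1 = growth at the plate median or of vehicle wells; lower values mean less growth of the strain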
Details: S. cerevisiae deletion strains, growth OD

Measured: normalized growth

CC(CC(=O)C1OC1(C)C)C1C(=O)CC2(C)C3=CCC4C(C)(C)C(OC5OCC(O)C(O)C5O)CCC45CC35C(O)CC12C (configuration not stated)
inactive: locus YAL021C, strain ccr4, hits give low values 1.03 | locus YAL026C, strain drs2, hits give low values 1.01 | locus YAL030W, strain snc1, hits give low values 1.04 | locus YBL061C, strain skt5, hits give low values 1.02 | locus YBR009C, strain hhf1, hits give low values 1.02 | locus YBR023C, strain chs3, hits give low values 1.01 | locus YBR171W, strain sec66, hits give low values 1.03 | locus YBR231C, strain swc5, hits give low values 1.02 | locus YBR279W, strain paf1, hits give low values 1.02 | locus YCL011C, strain gbp2, hits give low values 1.02 | locus YCL016C, strain dcc1, hits give low values 1 | locus YCL061C, strain MRC1, hits give low values 1.02 | locus YCL069W, strain vba3, hits give low values 1.01 | locus YCR088W, strain abp1, hits give low values 1.02 | locus YDL005C, strain med2, hits give low values 1.03 | locus YDL040C, strain nat1, hits give low values 1.02 | locus YDR001C, strain nth1, hits give low values 1.02 | locus YDR069C, strain doa4, hits give low values 1.03 | locus YDR137W, strain rgp1, hits give low values 1.04 | locus YDR159W, strain sac3, hits give low values 1.04 | locus YDR195W, strain ref2 1.01 | locus YDR297W, strain sur2, hits give low values 1.02 | locus YDR334W, strain swr1, hits give low values 1.01 | locus YDR335W, strain msn5, hits give low values 1.02 | locus YDR392W, strain spt3, hits give low values 1.03 | locus YEL003W, strain gim4, hits give low values 1.02 | locus YEL037C, strain rad23, hits give low values 1.04 | locus YEL061C, strain CIN8 (second series), hits give low values 1.02 | locus YER015W, strain faa2, hits give low values 1.02 | locus YER016W, strain bim1, hits give low values 1.02 | locus YER111C, strain swi4, hits give low values 1.03 | locus YER155C, strain BEM2 (second series), hits give low values 1.03 | locus YFR010W, strain ubp6, hits give low values 1.03 | locus YGL167C, strain pmr1, hits give low values 1.03 | locus YGL173C, strain kem1, hits give low values 1.02 | locus YGL227W, strain vid30, hits give low values 1.02 | locus YGL240W, strain doc1, hits give low values 1.03 | locus YGL253W, strain hxk2, hits give low values 1.01 | locus YHR013C, strain ard1, hits give low values 1.08 | locus YHR027C, strain rpn1, hits give low values 1.02 | locus YHR142W, strain chs7, hits give low values 1.01 | locus YJL092W, strain hpr5, hits give low values 1.02 | locus YJL095W, strain BCK1 (second series), hits give low values 1.03 | locus YJL115W, strain asf1, hits give low values 1.01 | locus YJL129C, strain trk1, hits give low values 1.01 | locus YJL154C, strain vps35, hits give low values 1.02 | locus YJL164C, strain tpk1, hits give low values 1.01 | locus YJL166W, strain qcr8, hits give low values 1.02 | locus YJL187C, strain SWE1, hits give low values 1.02 | locus YKL160W, strain elf1, hits give low values 1.03 | locus YKR026C, strain gcn3, hits give low values 1.03 | locus YKR091W, strain srl3, hits give low values 1.03 | locus YLL001W, strain dnm1, hits give low values 1.01 | locus YLL026W, hits give low values 1.02 | locus YLL041C, strain sdh2, hits give low values 1.01 | locus YLR027C, strain aat2, hits give low values 1.03 | locus YLR221C, strain rsa3, hits give low values 1.02 | locus YLR258W, strain gsy2, hits give low values 1.01 | locus YLR262C, strain YPT6 (second series), hits give low values 1.05 | locus YLR320W, strain mms22, hits give low values 1.04 | locus YLR342W, strain FKS1, hits give low values 1.01 | locus YLR357W, strain rsc2, hits give low values 1.02 | locus YLR370C, strain arc18, hits give low values 1.02 | locus YLR384C, strain iki3, hits give low values 1.02 | locus YML120C, strain ndi1, hits give low values 1.02 | locus YMR058W, strain fet3, hits give low values 1.02 | locus YMR125W, strain sto1, hits give low values 1.03 | locus YMR129W, hits give low values 1.02 | locus YMR205C, strain PFK2, hits give low values 1.03 | locus YMR231W, strain pep5, hits give low values 1.01 | locus YNL071W, strain lat1, hits give low values 1.01 | locus YNL209W, strain ssb2, hits give low values 1.02 | locus YNL248C, strain rpa49, hits give low values 1.02 | locus YNL322C, strain KRE1 (second series), hits give low values 1.03 | locus YNR049C, strain mso1, hits give low values 1.02 | locus YOR001W, strain rrp6, hits give low values 1.02 | locus YOR070C, strain gyp1, hits give low values 1.01 | locus YOR080W, strain dia2, hits give low values 1.03 | locus YOR083W, strain WHI5, hits give low values 1.02 | locus YOR106W, strain vam3, hits give low values 1.03 | locus YOR265W, strain rbl2, hits give low values 1.01 | locus YOR270C, strain vph1, hits give low values 1.02 | locus YOR290C, strain snf2, hits give low values 1.02 | locus YPL051W, strain arl3, hits give low values 1.02 | locus YPL078C, strain atp4, hits give low values 1.02 | locus YPL106C, strain sse1, hits give low values 1.04 | locus YPL240C, strain hsp82, hits give low values 1.04
